Results filed as inconclusive are left out. A call without a number means that no potency is given here. Active and inactive are the calls of the source. Calls follow the shape of the dose curve; as a rule, active = well fitted curve in the direction sought with a large enough effect in the repeat runs; inconclusive = weak or mixed curves; inactive = no such curve, though single readings can be large; an effect the other way counts as inactive or inconclusive.

Potency data for 34 compounds are collected here from PubChem BioAssay (Tox21).
Potency is read from the fitted curve at half-maximal effect.

Chain of Aromatase (Homo sapiens) (P11511 whole entry, looked up): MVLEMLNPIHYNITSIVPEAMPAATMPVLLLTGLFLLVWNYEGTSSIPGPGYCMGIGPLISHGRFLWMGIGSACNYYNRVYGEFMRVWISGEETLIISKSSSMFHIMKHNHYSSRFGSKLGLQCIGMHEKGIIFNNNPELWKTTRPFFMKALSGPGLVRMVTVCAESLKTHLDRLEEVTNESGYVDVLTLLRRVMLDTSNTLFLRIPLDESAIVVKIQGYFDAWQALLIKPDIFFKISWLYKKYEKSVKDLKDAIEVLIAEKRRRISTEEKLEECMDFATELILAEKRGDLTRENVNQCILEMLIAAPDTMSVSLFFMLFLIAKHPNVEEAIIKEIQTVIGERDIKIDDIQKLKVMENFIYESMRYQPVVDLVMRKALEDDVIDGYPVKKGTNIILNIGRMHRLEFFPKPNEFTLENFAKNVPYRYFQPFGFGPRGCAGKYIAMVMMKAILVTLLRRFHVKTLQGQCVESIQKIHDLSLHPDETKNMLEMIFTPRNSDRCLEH

Test system in the first assay: not listed separately
Put plainly: qHTS assay to identify small molecule antagonists of the estrogen receptor alpha (ER-alpha) signaling pathway using the BG1 cell line - cell viability counter screen (AID 743081).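 Also: compound given together with 17beta-estradiol as the ER stimulus; nearly all actives have a fitted effect of over 45% in size.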 The note with it: BG1Luc4E2 viability, CellTiter-Fluor, 22 h; series mostly up to 70.3 µM. In general terms: Quantitative high-throughput screening tests each substance at several concentrations.
With `O=C(NC(=O)c1c(F)cccc1F)Nc1cc(Cl)c(Oc2ncc(C(F)(F)F)cc2Cl)c(Cl)c1`, the Potency result is “inactive”. As for `CC(C)(CCl)C(=O)Cl`, the Potency entry is “inactive”.

On to `CN1C(=O)C(O)N=C(c2ccccc2)c2cc(Cl)ccc21` (stereo not given), for which the Potency entry was “inactive”. On to `C=CC[C@]1(O)CC[C@H]2[C@@H]3CCC4=CC(=O)CCC4=C3C=C[C@@]21C`, for which the Potency entry is “inactive”. `CC(=O)c1cc2c(cc1C)C(C)(C)C(C)CC2(C)C` (stereo not given): the Potency result was “inactive”. Same read-out and setting: to `ClP(Cl)(Cl)(Cl)Cl` belongs “inactive”; to `N#CCC#N`, “inactive”; to `NC(=O)C(Cl)(Cl)Cl`, “inactive”.

Turning to `CCCN(CC1CC1)c1c([N+](=O)[O-])cc(C(F)(F)F)cc1[N+](=O)[O-]`, the Potency result is “inactive”.

In the case of `CO/N=C(/C(=O)OC)c1ccccc1COc1ccccc1C`, the Potency entry is “inactive”. `COc1nn(CSP(=S)(OC)OC)c(=O)s1`: the Potency result is “inactive”. Consider `O=C(CCl)c1ccc(Cl)cc1Cl`, for which the Potency result was “inactive”. Take `O=C1c2ccccc2C(=O)C1C(=O)C(c1ccccc1)c1ccccc1`: the Potency entry was “inactive”. As for `O=C(CBr)c1ccccc1`, the Potency entry was “inactive”.

Take `CCCC(Cn1cncn1)c1ccc(Cl)cc1Cl` (stereo not given): the Potency entry is “inactive”. Regarding `O=C(Nc1ccccc1)Nc1ccnc(Cl)c1`, the Potency entry was “inactive”. On the same count and under the same terms, to `CC1(C)CCC(Cc2ccc(Cl)cc2)C1(O)Cn1cncn1` (stereo not given) belongs “inactive”; to `OC(c1ccc(Cl)cc1)(c1ccc(Cl)cc1)c1cccnc1`, “inactive”. Regarding `O=C(O)C1(c2ccc3c(c2)OC[C@H](Cc2ccc(-c4ccccc4)cc2)[C@H]3O)CCCC1`, the Potency entry is “inactive”.

With `CCOP(=S)(OCC)Oc1cc(Cl)c(Br)cc1Cl`, the Potency result is “inactive”. Consider `N#Cc1cc(I)c(O)c(I)c1`, for which the Potency entry is “inactive”. On to `C[N+](C)(C)CCCl`, for which the Potency entry was “inactive”. On the same count and under the same terms, to `CN(C)c1ccc(N(C)C)cc1` belongs “inactive”; to `O=S1(=O)OC(c2cc(Br)c(O)c(Br)c2)(c2cc(Br)c(O)c(Br)c2)c2ccccc21`, 22.3 µM (active); to `CC(C)(OO)c1ccccc1`, “inactive”. Same read-out and setting: to `Clc1cc(C(Cl)(Cl)Cl)cnc1Cl` belongs “inactive”; to `IC(I)=C(I)I`, “inactive”.

Another assay addresses Aromatase (Homo sapiens) (UniProt P11511). The experiment in a line: qHTS assay to identify aromatase inhibitors (AID 743083). Also: nearly all actives have a fitted effect of over 55% in size. The note with it: MCF-7 aro ERE, testosterone-driven ERE luciferase, 24 h; series mostly up to 70.3 µM.
Turning to `CC(C)(C)C(O)C(Oc1ccc(Cl)cc1)n1cncn1` (stereo not given), the Potency was 21.1 µM (active). `CC(C)(CCl)C(=O)Cl`: the Potency entry was “inactive”. On the same count and under the same terms, the same measure for `CN1C(=O)C(O)N=C(c2ccccc2)c2cc(Cl)ccc21` (stereo not given): “inactive”; for `CC(=O)c1cc2c(cc1C)C(C)(C)C(C)CC2(C)C` (stereo not given): 54.5 µM (active). For `ClP(Cl)(Cl)(Cl)Cl`, the Potency result was “inactive”. With `N#CCC#N`, the Potency entry is “inactive”. On to `NC(=O)C(Cl)(Cl)Cl`, for which the Potency entry is “inactive”.

On to `CCCN(CC1CC1)c1c([N+](=O)[O-])cc(C(F)(F)F)cc1[N+](=O)[O-]`, for which the Potency result was “inactive”. Turning to `CCCCC(O)(Cn1cncn1)c1ccc(Cl)cc1Cl` (stereo not given), the Potency was 48.5 µM (active). In the case of `COc1nn(CSP(=S)(OC)OC)c(=O)s1`, the Potency was 61.1 µM (active).

Take `O=C(CCl)c1ccc(Cl)cc1Cl`: the Potency entry is “inactive”.

Take `O=C1c2ccccc2C(=O)C1C(=O)C(c1ccccc1)c1ccccc1`: the Potency result was “inactive”. Consider `O=C(CBr)c1ccccc1`, for which the Potency result is “inactive”.

Turning to `O=C1NCN(c2ccccc2)C12CCN(CCCOc1ccc(F)cc1)CC2`, the Potency was 16.8 µM (active).

Turning to `CO/C=C(/C(=O)OC)c1ccccc1COc1cccc(C(F)(F)F)n1`, the Potency is 68.5 µM (active).

On to `CCCC(Cn1cncn1)c1ccc(Cl)cc1Cl` (stereo not given), for which the Potency is 12.2 µM (active).

`O=C(Nc1ccccc1)Nc1ccnc(Cl)c1`: the Potency is 54.5 µM (active). On the same count and under the same terms, to `COCCOCCO` belongs “inactive”. The same measure, in the same setting: to `CC1(C)CCC(Cc2ccc(Cl)cc2)C1(O)Cn1cncn1` (stereo not given) belongs 30.6 µM (active); to `O=C(O)C1(c2ccc3c(c2)OC[C@H](Cc2ccc(-c4ccccc4)cc2)[C@H]3O)CCCC1`, “inactive”.

As for `CCOP(=S)(OCC)Oc1cc(Cl)c(Br)cc1Cl`, the Potency entry is “inactive”.

Turning to `C[N+](C)(C)CCCl`, the Potency entry was “inactive”. In the case of `O=S1(=O)OC(c2cc(Br)c(O)c(Br)c2)(c2cc(Br)c(O)c(Br)c2)c2ccccc21`, the Potency was 22.3 µM (active). Still for that read-out and setting: to `CC(C)(OO)c1ccccc1` belongs “inactive”; to `O=C1C(=O)c2cccc3cccc1c23`, “inactive”; to `Clc1cc(C(Cl)(Cl)Cl)cnc1Cl`, 24.3 µM (active). Take `c1cc2ccc3cccc4ccc(c1)c2c34`: the Potency result was “inactive”. The same measure, in the same setting: to `IC(I)=C(I)I` belongs 6.86 µM (active).
